In PubChem BioAssay AID588347 (National Center for Advancing Translational Sciences (NCATS), 2011):
The list shows a part of the results. Records with an inconclusive call do not appear. Active and inactive are the calls of the source. Calls come from the whole dose curve; as a rule, active = well fitted inhibition curve with a large enough effect; inconclusive = small, poorly fitted or top-dose-only effect, or another doubt; inactive = no such curve, though single readings can be large or run the other way.

Target: Histone acetyltransferase KAT2A (Homo sapiens) (UniProt Q92830)
Test: qHTS Assay for Inhibitors of GCN5L2: Hit confirmation
Conditions: GCN5L2 HAT, ThioGlo1 CoA fluorescence, 20 min
Excerpt: Histone acetyltransferase (HAT) enzymes transfer a […] group from acetyl-coenzyme A to the epsilon-amino group of conserved lysine residues of N-terminal histone tails. Acetylation results in charge neutralization of this positively charged amino acid, decreasing interactions with the […] backbone and making the DNA more accessible for transcription. HATs have been recognized as an emerging drug target for treatment of cancer, diabetes, asthma, chronic obstructive pulmonary disease, cardiac disease, and viral infection. Protein identified with HAT activity include the […] like 2 (GCN5L2, a.ka. Histone acetyltransferase KAT2A) which acetylates histone H3 at Lys9, 14, 18, 13, and to lesser extent histones H4 and H2B. This activates transcription of the gene by modulating chromatin structure and installing the acetyllysine recognition mark for bromodomain-containing coactivator proteins. A quantitative high throughput screen was developed to identify small molecule inhibitors. The assay is based on the principle that it measures formation of reduced CoA with the pro-fluorescent maleimide derivative ThioGlo1 that becomes fluorescent upon reaction with the free thiol of CoA. A large number of artifacts are expected in this primary screen, compounded by the assay format (fluorescent artifacts) and by the high top concentration tested for each substance. […] Yasgar, et al. Compound Management for Quantitative High-Throughput Screening. […] Inglese, et al. Quantitative high-throughput screening: a titration-based approach that efficiently identifies biological activities in large chemical libraries. […]
To each well of a 1,536w plate, 3ul of GCN5L2 (final concentration 20nM, in 50mM HEPES, 0.1mM EDTA (pH 7.5), 0.01% Tween-20 buffer) are added using a Kalypsys dispenser. […] Plates are read immediately on the ViewLux (PerkinElmer) (Ex340nm/Em540nm) for a 0 min read, incubated for 20 min at room temperature, and read again on the ViewLux with the same settings. The initial read was carried out to identify compounds that are potentially fluorescent.

Chain of Histone acetyltransferase KAT2A (Homo sapiens) (Q92830 whole entry, looked up): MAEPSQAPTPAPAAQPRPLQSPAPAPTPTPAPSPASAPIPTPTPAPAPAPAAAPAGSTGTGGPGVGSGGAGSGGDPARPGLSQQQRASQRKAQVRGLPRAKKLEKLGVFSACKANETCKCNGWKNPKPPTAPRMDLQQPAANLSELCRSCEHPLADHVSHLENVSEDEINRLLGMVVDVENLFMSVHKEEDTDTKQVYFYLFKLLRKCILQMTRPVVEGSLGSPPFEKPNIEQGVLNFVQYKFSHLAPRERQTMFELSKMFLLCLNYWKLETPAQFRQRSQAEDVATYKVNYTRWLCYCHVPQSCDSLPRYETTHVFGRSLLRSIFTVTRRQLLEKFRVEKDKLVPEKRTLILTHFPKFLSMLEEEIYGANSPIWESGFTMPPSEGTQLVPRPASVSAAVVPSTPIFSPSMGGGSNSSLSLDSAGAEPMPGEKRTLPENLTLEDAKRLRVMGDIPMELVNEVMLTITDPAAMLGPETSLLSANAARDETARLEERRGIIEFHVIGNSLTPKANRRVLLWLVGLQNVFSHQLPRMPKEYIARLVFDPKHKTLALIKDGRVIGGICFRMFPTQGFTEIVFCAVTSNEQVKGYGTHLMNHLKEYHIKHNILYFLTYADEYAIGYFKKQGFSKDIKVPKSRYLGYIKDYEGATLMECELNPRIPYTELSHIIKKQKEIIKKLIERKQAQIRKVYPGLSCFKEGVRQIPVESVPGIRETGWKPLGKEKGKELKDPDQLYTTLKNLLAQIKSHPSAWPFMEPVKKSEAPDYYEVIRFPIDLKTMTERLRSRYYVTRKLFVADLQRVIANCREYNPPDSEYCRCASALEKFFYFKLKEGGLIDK

Potency, active:
CC1=C/C(=N\OS(=O)(=O)c2ccccc2)C=CC1=O 10.2 µM
FC(F)(F)C1CCCN(c2nsc3ccccc23)C1 (stereo not drawn) 2.89 µM
O=c1[nH]c2ccccc2n2c(-c3ccccc3)nnc12 6.46 µM
